# A number with no mark means an inactive call. Calls of active or inactive are those of the source.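 The calls were made as follows, unless noted: active = mean inhibition above 46.5%, the solvent-only control mean plus 3 SD; inactive = the rest.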
# Tests used:
# [1] = test system: transactivating tegument protein VP16 (Human herpesvirus 1); experiment: VP16 transactivation reporter inhibitors, counter-screen for SRC2 inhibitor project, cell-based, luminescence, single concentration (AID 652007; in the data active = inhibition above about 36%); conditions: cell-based VP16 transactivation luciferase reporter, at 8.9 µM, hits give high values
# [2] = biological target: Nuclear receptor coactivator 2 (Homo sapiens) (UniProt Q15596); experiment: SRC2 coactivator transcriptional activity inhibitors, confirmation, cell-based, luminescence, HEK293, triplicate (AID 652008); conditions: HEK293 GAL4-SRC2 luciferase reporter, at 8.9 µM, hits give high values;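 also: 0% = DMSO-treated cells and 100% = Gossypol at 36 µM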
# Chain of Nuclear receptor coactivator 2 (Homo sapiens) (Q15596 whole entry, looked up, the tested form may be a part): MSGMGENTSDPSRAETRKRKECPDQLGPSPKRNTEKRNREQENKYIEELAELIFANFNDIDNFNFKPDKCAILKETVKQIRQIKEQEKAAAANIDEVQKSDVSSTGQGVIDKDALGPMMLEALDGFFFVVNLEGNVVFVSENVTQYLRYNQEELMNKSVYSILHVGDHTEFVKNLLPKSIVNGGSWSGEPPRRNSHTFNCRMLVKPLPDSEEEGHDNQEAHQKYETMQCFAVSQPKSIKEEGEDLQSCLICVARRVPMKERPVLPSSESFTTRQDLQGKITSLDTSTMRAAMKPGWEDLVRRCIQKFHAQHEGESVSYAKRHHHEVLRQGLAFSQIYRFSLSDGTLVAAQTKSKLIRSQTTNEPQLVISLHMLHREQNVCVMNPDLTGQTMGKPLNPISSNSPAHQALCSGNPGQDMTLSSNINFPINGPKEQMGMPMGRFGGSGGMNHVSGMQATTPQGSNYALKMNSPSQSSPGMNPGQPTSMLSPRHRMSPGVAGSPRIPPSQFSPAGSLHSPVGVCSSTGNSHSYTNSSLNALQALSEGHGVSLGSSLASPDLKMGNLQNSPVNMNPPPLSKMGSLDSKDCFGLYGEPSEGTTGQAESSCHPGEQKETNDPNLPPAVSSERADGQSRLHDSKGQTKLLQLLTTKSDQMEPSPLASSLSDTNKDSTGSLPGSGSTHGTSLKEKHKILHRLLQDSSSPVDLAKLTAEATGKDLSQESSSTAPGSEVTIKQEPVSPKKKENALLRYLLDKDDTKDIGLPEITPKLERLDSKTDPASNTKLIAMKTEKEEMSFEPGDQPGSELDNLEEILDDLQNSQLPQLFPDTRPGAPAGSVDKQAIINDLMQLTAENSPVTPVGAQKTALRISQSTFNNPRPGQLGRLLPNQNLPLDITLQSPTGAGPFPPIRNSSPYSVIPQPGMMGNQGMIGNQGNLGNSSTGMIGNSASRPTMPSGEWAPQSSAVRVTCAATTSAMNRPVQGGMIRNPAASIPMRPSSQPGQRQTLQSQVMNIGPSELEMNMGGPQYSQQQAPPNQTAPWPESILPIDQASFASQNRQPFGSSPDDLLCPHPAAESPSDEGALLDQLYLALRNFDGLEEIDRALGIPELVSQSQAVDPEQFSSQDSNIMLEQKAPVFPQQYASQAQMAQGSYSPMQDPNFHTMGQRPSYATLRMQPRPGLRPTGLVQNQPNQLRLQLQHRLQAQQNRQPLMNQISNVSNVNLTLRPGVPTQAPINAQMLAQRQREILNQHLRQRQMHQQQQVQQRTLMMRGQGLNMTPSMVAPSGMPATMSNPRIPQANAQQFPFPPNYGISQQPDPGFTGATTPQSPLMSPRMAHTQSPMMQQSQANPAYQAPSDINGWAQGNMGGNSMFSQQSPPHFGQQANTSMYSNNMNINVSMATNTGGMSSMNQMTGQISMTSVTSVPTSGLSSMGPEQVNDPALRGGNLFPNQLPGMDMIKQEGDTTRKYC
SMILES,inhibition [1],inhibition [2]
CC(C)C(=O)Nc1cccc2nsnc12,-7.28%,5.54%
Cc1ccc(-c2c3c(nc4sc(C(N)=O)c(N)c24)CCC3)cc1,1.89%,34.5%
COCCNC(=O)/C(C#N)=C/c1cc(C(C)C)c(OC)cc1C,-4.35%,16.8%
CNC(=O)c1nnsc1S(=O)(=O)c1ccc(Cl)cc1,49.1% (active),49.1% (active)
Cc1nc(N/N=C/c2ccccn2)sc1C,29.8%,60.2% (active)
CCOC(=O)CCSc1nc(C(C)(C)C)cc(C(F)(F)F)c1C#N,-14.2%,-27.6%
CCn1c(=O)c2c(cnn2C)c2ccccc21,25.8%,50.6% (active)
Cc1ccc(C2=[N+]([O-])C3(CCCCC3=O)N(O)C2(C)C)cc1 (stereo not drawn),-5.08%,-2.69%
COc1ccc(O)c(/C=N/NC(=O)c2ccc(CSc3nc(C)cc(C)n3)cc2)c1,0.19%,26.4%
CCC(Cc1ccccc1)NC(=O)C1CCN(c2nn3c(=O)cc(C)nc3s2)CC1 (stereo not drawn),-17.6%,-18.8%
O=c1oc2ccc(C#CC3(O)CCCCC3)cc2cc1-n1cc(-c2ccccn2)nn1,-8.43%,-3.27%
CCCC(=O)NC(c1ccccc1)c1ccc2cccnc2c1O (stereo not drawn),-0.88%,33.3%
CCOc1ccc(-c2cc(CCCC(=O)NCc3ccc(C)cc3)no2)cc1,31.4%,60.2% (active)
COC(=O)COc1ccc(-c2nccc(-c3ccccn3)n2)cc1,16.9%,73.4% (active)
Cc1ccc2sc(N(CCCN(C)C)C(=O)CCS(=O)(=O)c3ccccc3)nc2c1C,1.51%,27.7%
CCn1c(SCC(=O)c2ccc(-c3ccccc3)cc2)nnc1-c1ccc(C(C)(C)C)cc1,22.6%,31.3%
CCCN(CCC)Cc1c(C(=O)N/N=C/CCc2ccccc2)nnn1-c1nonc1N,-6.81%,-9.2%
O=C(NCCCN1CCOCC1)c1ccc(CNS(=O)(=O)c2ccc(Br)cc2)cc1,-18.4%,19.1%
CN1CCN(S(=O)(=O)c2cccc(C(=O)Nc3ccc(Br)cc3Br)c2)CC1,12.2%,12.1%
Cc1ccc(O)c(/C=N/NC(=O)Cc2ccc(Cl)cc2)c1,-11.1%,-13.9%
CCCOc1ccc(C(=O)C(CN2CCOCC2)c2ccccc2)cc1 (stereo not drawn),14%,53.9% (active)
Cn1nnnc1Sc1ncnc2scc(-c3ccc(Cl)cc3)c12,18.1%,42.2%
O=[N+]([O-])c1ccc(Oc2ccc(F)cc2Br)c2ccncc12,7.49%,50.2% (active)
CC/C=C\[C@H](O)[C@H](O)C1=C(C)C(=O)[C@]2(O1)C(=O)N[C@@](OC)(C(=O)c1ccccc1)C2O (stereo partly drawn),-28.1%,-3.87%
NNC(=O)COc1ccc(-c2nccc(-c3ccc(F)cc3)n2)cc1,-14.6%,32.3%

SMILES,inhibition [1],inhibition [2]
CN(C(=O)CCc1nnc(-c2ccc(-c3ccccc3)cc2)o1)C1CCOCC1,-6.16%,26.7%
O=C(O)CCSc1nnc(-c2ccc3c(c2)OCO3)o1,45.9% (active),60.7% (active)
CN1CCN(/N=C/c2ccc(N(c3ccccc3)c3ccccc3)cc2)CC1,2.36%,27.4%
COc1ccc(C(=O)NC2CC3CCCC(C2)N3CC(C)C)cc1 (stereo not drawn),2.31%,-12.2%
Cc1ccc(S(=O)(=O)CCSC(=N)N)cc1,2.05%,6.17%
COCCn1c(SCC(=O)/C=C2\N(C)c3ccccc3C2(C)C)nnc1-c1ccncc1,-4.56%,8%
COc1cc(/C=N/NC(=O)c2ccc(COc3cc(C)ccc3C(C)C)cc2)cc(OC)c1O,-2.59%,62.9% (active)
O=C(NC(=O)c1ccccc1)Nc1ccccn1,4.41%,54.8% (active)
Cc1ccc(-n2nc3ccc(N)cc3n2)c(C)c1,-39.4%,21.3%
Cc1ccc(S(=O)(=O)C(NC(=O)c2ccccc2)=C(Cl)Cl)cc1,14.1%,16.8%
CC(NC(=O)CCc1nnc(-c2ccc(-c3ccccc3)cc2)o1)c1nc2ccccc2[nH]1 (stereo not drawn),15.2%,55.9% (active)
N=c1c2c3c(sc2ncn1N)CCCCC3,2.99%,-23.5%
COc1ccc(/C=C2/SC(=S)N(CCCC(=O)N3CCN(C)CC3)C2=O)cc1,8.95%,2.01%
O=C(O)C1(Nc2ccc(Br)cc2)CCCC1,-19.4%,-11.7%
Cn1nnnc1Sc1ncnc2scc(-c3cccc(S(C)(=O)=O)c3)c12,21.7%,2.26%
CCCc1nc(SCC(=O)Nc2cc(C)on2)c2ccccc2n1,1.01%,10.1%
Cc1nnc(SCc2nc3sc(C(=O)O)c(C)c3c(=O)[nH]2)s1,21.2%,9.02%
O=C(Cn1ncc2c([nH]c3ccccc32)c1=O)NCCc1ccccc1,21.4%,12.2%
O=[N+]([O-])c1ccc(S(=O)(=O)c2ccccc2)nc1,51.9% (active),36%
CC(C)N(C(=O)[C@H]1C[C@H](CC(=O)NCCc2ccccn2)C(=O)N2CCc3c([nH]c4cc(-c5ccco5)ccc34)[C@]12C)C(C)C,-4.18%,-6.81%
CCOc1ccc(-c2nc(CSCC(=O)NC3CCN(Cc4ccccc4)CC3)c(C)o2)cc1,8.65%,19.7%
CCCN1C(=O)C2C(C(=O)Nc3cccc(OC)c3)C3C=CC2(O3)C1C(=O)NC1CCCCC1 (stereo not drawn),-13.7%,-16.6%
COc1ccc(NC(=O)CSCC(=O)Nc2ccccc2C(=O)N2CCCCC2)cc1,-8.77%,-20.5%
O=c1[nH]c2ccc(Br)cc2c(=O)o1,44.5% (active),34.9%
CC(OC(=O)C1=COCCO1)C(=O)Nc1ccc(Cl)cn1 (stereo not drawn),-6.28%,-20.4%

SMILES,inhibition [1],inhibition [2]
COC(=O)c1ccc(/C=C2/SC(=S)N(CCCC(=O)Nc3ccc(O)cc3)C2=O)cc1,15.8%,7.74%
COc1ccc2cc3cc(C(=O)Nc4ccc5c(c4)OCO5)oc3nc2c1,-29.9%,-32%
Cc1nc2ccccc2c2c1C(=O)N(c1ccc(C(=O)O)cc1)C2=O,-3.24%,-28.2%
COc1ccc(CNC(=O)COC(=O)CCCOc2ccc(Cl)cc2Cl)cc1,13%,15.7%
Cc1cc(=O)oc2cc(OC(C)C(=O)NCCc3ccc(S(N)(=O)=O)cc3)ccc12 (stereo not drawn),-19.6%,-12.7%
CN(Cc1ccc(Cl)s1)C(=O)CCl,14.2%,22%
O=C(O)COc1ccc(-c2nccc(-c3ccccn3)n2)cc1,20.4%,79.1% (active)
Cc1ccc(N(C(=O)CCl)C(C(=O)NC2CCCCC2)c2cccnc2)cc1C (stereo not drawn),55.2% (active),61.7% (active)
Cc1cc(Cl)ccc1OCCCC(=O)NO,6.12%,32.7%
O=S(=O)(c1cccc2cnccc12)N1CCNCC1,5.01%,48.1% (active)
CCc1ccc(C(=O)Nc2nc3ccccc3[nH]2)cc1,-1%,45.8%
O=C(Cc1ccc(Cl)cc1)NCCc1cnc[nH]1,-16.2%,-12.5%
C[n+]1ccccc1/C=C/c1ccccc1Cl,-18.2%,-7.01%
Cc1ccc(C)c(OCc2ccc(C(=O)Nc3ccc([N+](=O)[O-])cn3)o2)c1,8.86%,35.9%
C=C1CCC2C(C)(C)CCC[C@]2(C)[C@H]1CC1=C(O)C(=O)C(CO)=CC1=O (stereo partly drawn),93.6% (active),98.8% (active)
Cc1cc(Cl)c(S(=O)(=O)N2CCN(c3ccccn3)CC2)cc1OCC(=O)NC1CCCCC1,10.5%,16.3%
Cc1ccc(C(=O)Nc2ncc([N+](=O)[O-])s2)cc1,-7.15%,57.7% (active)
O=C(Nc1ccc2c(c1)OCCO2)NC1(C(F)(F)F)Oc2ccccc2O1,-12.8%,43.7%
C[C@@H]1C[C@@H]2O[C@H]2CCCCC(=O)Cc2cc(O)cc(O)c2C(=O)O1,53.1% (active),28.7%
Cc1c(CCC(=O)N[C@@H](C)C(=O)O)c(=O)oc2cc3oc4c(c3cc12)CCCC4,38.8% (active),60.1% (active)
COc1cc(OC)c(C(=O)C=Cc2ccc(OC)c(OC)c2)c(OC)c1,-5.35%,6.31%
CC1CCCC(C)N1C(=O)c1cccc2c1-c1ccccc1/C2=N/O (stereo not drawn),-10.5%,8.15%
COc1cc(NC(=O)C2CC(c3c(F)cccc3Cl)=NO2)cc(OC)c1OC (stereo not drawn),-4.58%,4.43%
CC(=O)N(Cc1ccc(F)cc1)C1=C(NCCc2ccccc2)C(=O)c2ccccc2C1=O,14.1%,20%
